In ChEMBL document CHEMBL1157539, “Thousands of chemical starting points for antimalarial lead identification” (Nature, 2010):

tested on: Plasmodium falciparum; test: GSK_TCMDC: Inhibition of Plasmodium falciparum 3D7 in whole red blood cells, using parasite LDH activity as an index of growth. Test compounds present at 2uM; type: functional

First: CCCc1cc(Cc2cnc(N)nc2N)ccc1OCCCCCC(=O)O.Cl
Second: CCC(Cc1cnc2nc(N)nc(N)c2n1)c1ccc(C(=O)N[C@@H](CCC(=O)O)C(=O)O)cc1 (stereo not given in full) [EDATREXATE]
The Inhibition of the first is higher: 97% for the first, 93% for the second.

Going from `CC(NCCC1CCC(NC(=O)N[C@H](C)C(O)(c2ccccc2)c2ccccc2)CC1)c1cccc2ccccc12` (stereo not given in full) to `COc1ccc2nccc([C@@H](O)CN3CCC(NC(=O)c4ccc(Oc5ccccc5)cc4)CC3)c2c1`, the Inhibition falls from 86% to 82%.

`Cn1cncc1C(=O)Nc1ccc(-c2cccc(-c3nc4cc(C(F)(F)F)ccc4[nH]3)c2)cc1` and `CS(=O)(=O)c1ccc(CNCc2cccc(-c3cccc(-c4nc5cc(C(F)(F)F)ccc5[nH]4)c3)c2)cc1.O=C(O)C(F)(F)F` are the same in Inhibition: 100% for the first, 100% for the second.

Going from `O=C(NC1CCN(Cc2ccccc2)CC1)c1ccc(-c2nc3cc(Cl)c(Cl)cc3[nH]2)c(F)c1` to `CN(C(=O)NCCc1ccccc1)C1CCN(CCCCCNC(=O)/C=C/c2ccc(Cl)c(Cl)c2)CC1`, the Inhibition falls from 100% to 93%.

First: CN(Cc1ccc(-c2ccc(C(F)(F)F)cc2)cc1)C(=O)Cn1c(CCc2cccc(F)c2F)cc(=O)c2ccc(OCC3CCCN3C)cc21.O=C(O)C(O)C(O)C(=O)O (stereo not given)
Second: Fc1ccc2[nH]c(-c3ccc(-c4ccc(CNCc5ccccc5)cc4)cc3)nc2c1.O=C(O)C(F)(F)F
The Inhibition of the first is lower: 87% for the first, 100% for the second.

Going from `Cc1cccc2nc(-c3ccc(-c4cccc(NC(=O)CN5CCN(C)CC5)c4)s3)[nH]c12` to `CCCCCN1CCCN(Cc2cccc(NC(=O)c3cc4ccccc4s3)c2)CC1.O=C(O)C(F)(F)F`, the Inhibition rises from 96% to 99%.

First: O=C(Nc1ccc(Cl)cc1C(=O)Nc1cccc(F)c1)c1ccc([N+](=O)[O-])cc1
Second: COC(=O)c1ccc2c(c1)nc(Nc1cccc(F)c1)n2CC(O)c1ccccn1 (stereo not given)
The Inhibition of the first is lower: 89% for the first, 99% for the second.

Going from `COc1ccc(Nc2ncc3c(-c4cccc(NC(=O)Cc5cccc(F)c5)c4)c[nH]c3n2)cc1OC` to `COc1cccc(NC(=O)Nc2c(-c3cccc(C(F)(F)F)c3)c(C(F)(F)F)nn2C)c1`, the Inhibition falls from 100% to 93%.

Going from `Cc1ccc2[nH]c(C)cc(=NN=Cc3ccc(Cl)cc3)c2c1` to `CCNc1c2ccc(Cl)cc2nc2ccc(OC)cc12.Cl`, the Inhibition falls from 100% to 99%.

Compared with `O=C(NC(=O)c1ccccc1)NC1CCN(c2ccnc3cc(Cl)ccc23)C1.O=C(O)C(F)(F)F` (stereo not given), `Cc1cc(-c2cccc(CNC3CCN(C)CC3)c2)ccc1S(=O)(=O)NCc1ccccc1.O=C(O)C(F)(F)F` is lower in Inhibition: 100% for the first, 99% for the second.

Going from `COc1cccc(CC(=O)N2CCC(n3c(C)nc4ccc(C)cc43)CC2)c1` to `COc1cc(N)c(Cl)cc1C(=O)NCC1CCN(c2nc(C)cc(C)n2)CC1`, the Inhibition falls from 100% to 96%.

First: CC(C)C[C@@H](C(=O)N[C@@H](CCCCNC(=O)OCc1ccccc1)C(=O)Nc1nccs1)[C@H](C)N(O)C=O
Second: Cc1cc(N[C@@H](CC(C)C)C(=O)Nc2ccccc2)nc(NCCc2ccccc2)n1.O=C(O)C(F)(F)F
The Inhibition of the first is lower: 99% for the first, 100% for the second.

Compared with `CC(=O)Nc1ccc(CN(Cc2ccc(OC(C)(C)C)cc2)Cc2ccc3c(c2)OCCO3)cc1`, `CC(C)(C)c1ccc(CN2CCC(CNC(=O)c3cc(-c4ccccc4C(F)(F)F)cs3)C2)cc1.O=C(O)C(F)(F)F` (stereo not given) is higher in Inhibition: 91% for the first, 92% for the second.

Compared with `CCN(CCCNc1nc(=S)[nH]c2cc(OC)c(OC)cc12)c1ccccc1`, `COc1cccc(OC(C)(C)c2nc(N[C@@H](C)c3ccccc3)c3cn[nH]c3n2)c1` is lower in Inhibition: 100% for the first, 89% for the second.

Compared with `N=C(Nc1nc(-c2ccccn2)cc2ccccc12)c1cccc(Cl)c1`, `c1ccc(Oc2ccc(Nc3ccnc4ccc(-c5ccccn5)cc34)cc2)cc1` is lower in Inhibition: 100% for the first, 80% for the second.

Going from `COc1cc(C=C(C2=NC(=O)CS2)c2nc3cccnc3n2C)ccc1O` to `c1cncc(NCc2ccc(-c3cc4ccncc4cc3OC3CCNCC3)s2)c1`, the Inhibition rises from 89% to 100%.

Going from `Nc1ccc(-c2nc3cc(-c4ccc5[nH]c(-c6ccc(N)cc6)nc5c4)ccc3[nH]2)cc1` to `Nc1nc(N)c2cc(Sc3ccc4ccccc4c3)ccc2n1`, the Inhibition falls from 100% to 95%.

First: C=C[C@]1(C)C[C@@H](OC(=O)CNC[C@@H](O)CN2C[C@H](c3ccnc4ccc(OC)nc34)OC2=O)[C@@]2(C)[C@@H]3C(=O)CC[C@@]3(CC[C@@H]2C)[C@@H](C)[C@@H]1O
Second: O=C(NCCc1ccc(Cl)c(Cl)c1)[C@@H]1CCCN1C(=O)c1ccc(O)c(-c2cccc(C(F)(F)F)c2)c1
The Inhibition of the first is lower: 89% for the first, 97% for the second.

First: Cl.O=C(c1ccc(Cl)cc1)C1CCN(CCCOc2ccc3c(c2)CCNCC3)CC1
Second: CCCCCCN1CCC(NCc2cccc3ccccc23)CC1.O=C(O)C(F)(F)F
The Inhibition of the first is lower: 93% for the first, 95% for the second.

First: Cc1cc(N2CCCN(CC3CCCCC3)CC2)nc(Nc2ccc(Br)cc2)n1
Second: c1csc(-c2ccc3c(c2)CC(NCc2c[nH]c4cnccc24)C3)c1 (stereo not given)
The Inhibition of the first is lower: 95% for the first, 100% for the second.
